Compound activity deposited in PubChem BioAssay by Broad Institute.
ERAP1 HTS inh = inhibitors of human ERAP1 aminopeptidase; Q9NZ08; recombinant ERAP1, Leu-AMC fluorescence, 60 min; inhibition, % at 10.7 µM; 340,000 compounds, 0.15% hits;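 active means mean replicate inhibition of at least 30%, or all replicates individually reaching that 30% level; inactive means mean below 30% and not every replicate reaching it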
ERp5 inh = blocks human ERp5 reductase activity on insulin. Q15084. ERp5 insulin aggregation, absorbance 650 nm, 90 min. inhibition, % at 9.99 µM. 350,000 compounds, 0.05% hits. AID 651711;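 active means mean replicate inhibition above about 25%, with every replicate also reaching it, limit read from the data, passing the limit was not always enough; inconclusive means only one of those two criteria met; inactive means neither criterion met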
Target sequence (Q15084 whole entry, looked up): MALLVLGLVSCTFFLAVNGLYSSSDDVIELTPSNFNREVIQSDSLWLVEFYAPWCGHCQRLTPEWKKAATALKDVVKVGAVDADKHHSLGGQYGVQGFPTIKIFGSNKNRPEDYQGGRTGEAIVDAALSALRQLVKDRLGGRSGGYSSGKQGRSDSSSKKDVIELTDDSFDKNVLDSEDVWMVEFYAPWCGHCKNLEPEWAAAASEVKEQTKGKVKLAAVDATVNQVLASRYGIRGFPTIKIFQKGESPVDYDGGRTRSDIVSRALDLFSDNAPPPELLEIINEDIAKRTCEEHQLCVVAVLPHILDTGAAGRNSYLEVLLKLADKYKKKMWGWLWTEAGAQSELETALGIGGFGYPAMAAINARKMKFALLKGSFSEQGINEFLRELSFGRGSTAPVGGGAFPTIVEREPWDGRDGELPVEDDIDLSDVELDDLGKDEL
MLL AF4-AF9 inh = MLL-AF4/AF9 protein interaction inhibition; P42568; AlphaScreen, biotin-AF4 peptide binding to FLAG-AF9; inhibition, % at 10 µM; 350,000 compounds, 0.47% hits;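 active means every replicate reaching a set inhibition limit, whatever the replicate mean, cut at about 25% in these data; inconclusive means mean inhibition reaches that limit but some replicates miss it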
PDI inh = blocks human protein disulfide isomerase activity; 350,000 compounds, 0.052% hits; inhibition, % at 10 µM; PDI insulin aggregation turbidity, A650, 90 min; P07237; AID 588391;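 active means mean inhibition across replicates of 30% or more, whatever share of single replicates reach that level; inconclusive means mean inhibition below 30% while every single replicate reaches 30%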
DENV2 CPE = inhibitors of DENV2 cytopathic effect; DENV2-infected cells, cytopathic effect rescue, plate reader; CPE inhibition, % at 9.99 µM; 350,000 compounds, 1.7% hits; AID 651640; in the data active means CPE inhibition above about 20%, passing the limit was not always enough; inconclusive means no clear call, values can overlap the other calls; tested in BHK-21 cells
Hits are given with their value; . = inactive; ? = inconclusive; / = no result given; ! = a repeat was not active. This is a sample that favours compounds with a hit; in the whole collection about 1.8% have one here.

SMILES	ERAP1 HTS inh	ERp5 inh	MLL AF4-AF9 inh	PDI inh	DENV2 CPE
CCN(CC)c1ccc(/C=C/[N+](=O)[O-])cc1	.	.	.	.	.
CC(C)(C#CC(=O)O)OOC(c1ccccc1)(c1ccccc1)c1ccccc1	41	.	.	.	.
COC(=O)C1=C(c2ccc(-c3ccccc3)c(F)c2)C[C@@H]2CC[C@H]1N2C(=O)NCCc1ccccc1	.	.	.	.	30
C=C(Cl)CSC(=S)N(CC)CC	.	.	/	/	32
COC(=O)C1=C(c2ccc(-c3ccccc3)c(F)c2)C[C@@H]2CC[C@H]1N2C(=O)NCCNC(C)=O	/	.	.	.	.
O=C(c1ccc(CNS(=O)(=O)c2ccc(Br)cc2)cc1)N1CCC2(CC1)OCCO2	.	.	.	.	37
COC(=O)[C@@H]1[C@@H](CO)[C@@H]2Cn3c(ccc(C4=CCCC4)c3=O)[C@H]1N2Cc1ccccn1	.	.	.	/	118
COc1cccc(-c2ccc([C@@H]3[C@H]4CN(C(=O)Cc5ccncc5)CCCCN4[C@H]3CO)cc2)c1	/	.	/	/	.
COC(=O)C[C@H]1CC[C@@H]2NC[C@@H](O)COC[C@H]2O1	.	.	.	/	.
CCN(CC)c1ccc(/C=C2\C(=O)NC(=O)N(CC3CCCO3)C2=O)cc1 (stereo unspecified)	.	.	.	.	.
COc1ccc(-n2c(/C=C/c3ccc(O)cc3)nc3ccccc3c2=O)cc1	.	.	.	.	.
CCN(CC)c1ccccc1	.	.	/	/	129
O=[N+]([O-])c1cccc(O)c1	.	.	/	/	25
N#Cc1cccc(-c2ccc([C@H]3[C@H](CO)N4CCCCN(C(=O)Cc5ccccc5)C[C@@H]34)cc2)c1	.	.	.	/	.
Cc1ccc(/C=C2\C(=O)NC(=O)N(CC3CCCO3)C2=O)s1 (stereo unspecified)	.	.	.	.	30
C/C=C/c1ccc([C@H]2[C@H]3CN(C(=O)Cc4ccncc4)CCCCN3[C@H]2CO)cc1	.	.	.	/	.
O=C1/C(=C/c2cccnc2)N2CCC1CC2	.	.	.	.	.
COc1ccc(OC(=O)N(C)C[C@H]2OCc3ccccc3-c3c(n(C)c4ccccc34)C(=O)N([C@@H](C)CO)C[C@@H]2C)cc1	.	.	.	/	.
O=[N+]([O-])c1ccc2c(c1)Cc1cc(O)ccc1-2	.	.	.	.	.
COC(=O)[C@@H]1[C@@H](CO)[C@@H]2Cn3c(ccc(C4=CCCC4)c3=O)[C@H]1N2S(=O)(=O)c1cn(C)cn1	.	.	.	/	.
O=C(O)[C@H]1[C@H](CO)[C@H]2Cn3c(ccc(-c4cccc(F)c4)c3=O)[C@@H]1N2CCc1ccccc1	.	.	.	/	.
Nc1ccc(CC2=NCCN2)cc1	.	.	.	.	38
COC(=O)C1=C(c2ccccc2OCc2ccccc2)C[C@@H]2CC[C@H]1N2C(=O)NCc1ccc(Cl)cc1	/	.	.	.	58
C[C@@H]1CN([C@@H](C)CO)C(=O)CCCn2nncc2CO[C@H]1CN(C)C(=O)Oc1ccc2ccccc2c1	.	.	.	.	50!
C[C@]12C[C@H](O)[C@@H](O)C[C@@H]1CC[C@@H]1[C@@H]2CC[C@]2(C)C(=O)CC[C@@H]12	.	.	.	/	33
SMILES	ERAP1 HTS inh	ERp5 inh	MLL AF4-AF9 inh	PDI inh	DENV2 CPE
CC=Cc1ccc2n(c1=O)C[C@@H]1[C@@H](CO)[C@H](C(=O)OC)[C@H]2N1C(=O)CC (mixture of isomers)	.	.	.	/	.
Cc1ccccc1NC(=O)c1cc(-c2ccccc2)n(CCCN2CCOCC2)c1C	.	.	.	.	.
C[C@H]1OC[C@@H](C[N+](C)(C)C)O1	104	.	.	.	.
O=C1CNC[C@@H]2[C@@H](c3ccc(Br)cc3)[C@H](CO)N12	.	.	.	/	.
COC(=O)[C@H]1[C@H](CO)[C@H]2Cn3c(ccc(-c4ccccc4F)c3=O)[C@@H]1N2CC1CCCC1	.	.	.	/	.
O=C(Cc1ccccn1)N1CCCCN2[C@H](CO)[C@H](c3ccc(C#Cc4ccccc4)cc3)[C@@H]2C1	.	.	.	/	.
N#CC(C#N)=NNc1ccc(-n2ccc(C(F)(F)F)n2)cc1	/	.	.	.	.
CN1CC[C@]23c4c5ccc(O)c4OC2[C@H](O)C=CC3[C@H]1C5 (stereo partly specified)	.	.	/	.	?
C[C@@H]1CN([C@H](C)CO)C(=O)CCCn2nncc2CO[C@H]1CN(C)C(=O)Oc1ccc2ccccc2c1	.	.	.	.	56!
COC(=O)[C@H]1[C@H](CO)[C@H]2Cn3c(ccc(-c4cccc(C(=O)N(C)C)c4)c3=O)[C@@H]1N2CC1CC1	.	.	.	/	.
O=C1C(=Cc2ccccc2)N2CCC1CC2	.	.	.	.	29
Cc1cc(C)n(-c2ccc(NN=C(C#N)C#N)cc2)n1	.	.	.	.	31
CCN1[C@@H]2c3ccc(-c4cccc(OC)c4)c(=O)n3C[C@H]1[C@H](CO)[C@H]2C(=O)OC	.	.	.	/	.
C/C=C/c1ccc(C2[C@H]3CNC[C@@H]2N3CC2CCCCC2)cc1 (stereo partly specified)	/	.	/	/	.
CCCNC(=O)[C@H]1[C@H](CO)[C@H]2Cn3c(cccc3=O)[C@@H]1N2CCC	/	/	.	/	/
Cc1ccccc1NC(=NCCCN1CC1)Nc1ccccc1C	.	.	78	.	.
COc1ccc(C#Cc2ccc([C@H]3[C@H](CO)N4CCCCN(C(=O)Cc5cccnc5)C[C@@H]34)cc2)cc1	.	27	.	/	.
CCn1nc(/C=C/c2ccccc2)nc2c(=O)n(C)c(=O)nc1-2	.	38	.	.	.
COC(=O)[C@H]1[C@H](CO)[C@H]2Cn3c(ccc(C4=CCCCC4)c3=O)[C@@H]1N2C(=O)Cc1ccccn1	.	.	.	/	.
CN(C)c1cc[n+](CC(O)C[n+]2ccc(N(C)C)cc2)cc1	.	.	.	.	25
Cc1ccnc(NC(=O)CCCc2ccc(N(CCCl)CCCl)cc2)n1	.	.	26	.	.
COC(=O)[C@@H]1[C@@H](CO)[C@@H]2Cn3c(ccc(C4=CCCCC4)c3=O)[C@H]1N2Cc1ccccc1OC	.	.	.	/	24
CC(C)[N+](C)(CCC(C(N)=O)(c1ccccc1)c1ccccc1)C(C)C	96	.	.	.	.
COc1ccc2c3c1OC1C(O)C=CC4C(C2)[N+](C)(C)CCC341 (stereo unspecified)	58	.	.	.	.
COc1ccc(SCC2CN(C)CCC2c2ccc(F)cc2)cc1 (stereo unspecified)	.	.	.	.	25
CCCN1[C@@H]2Cn3c(ccc(-c4cccc(C(=O)N(C)C)c4)c3=O)[C@H]1[C@@H](C(=O)OC)[C@@H]2CO	.	.	.	/	.
O=C(Cc1cccnc1)N1CCCCN2[C@H](C1)[C@@H](c1ccc(/C=C/c3ccccc3)cc1)[C@@H]2CO	.	.	.	/	.
COC(=O)C1=C(c2ccc(-c3ccccc3)c(F)c2)C[C@@H]2CC[C@H]1N2C(=O)NCCCOC(C)C	.	.	.	.	25
